Test systems include K-562 leukemia; MALME-3M melanoma; RXF 393 renal; UACC-257 melanoma; SK-MEL-28 melanoma; SN12C renal; TK-10 renal; CAKI-1 renal; RPMI-8226 leukemia; BT-549 breast; MDA-MB-435 melanoma; HCC-2998 colon; HOP-92 NSCLC; SK-MEL-2 melanoma; A498 renal; OVCAR-3 ovarian.
Common to all, as to experiment: NCI-60 one-dose screen, 48 h (100 = growth as untreated, 0 = no growth, -100 = all killed)
What all share (settings): 10 µM

SMILES strings stand for the structures. Where “and” joins values, the source holds several entries; their conditions need not be identical. Equal values may be shown once. The panel holds about 83,000 compounds, 20% with a hit somewhere; the sample as a whole holds those more often.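 96-well plates, one dose, 48 hours. Percent growth reported; active if below 10.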 Calls of active or inactive are those of the source.

On to `CC1=C2C(=C[C@@](C)(COC(=O)c3ccc(S(=O)(=O)F)cc3)[C@@H]2O)C(=O)[C@](C)(O)C12CC2`, for which the growth is 6.74% (active) in the assay on K-562 leukemia; -56.1% (active) in the assay on MALME-3M melanoma; -88.8% (active) in the assay with RXF 393 renal; -52.7% (active) with UACC-257 melanoma; -66.3% (active) with SK-MEL-28 melanoma; -2.35% (active) with SN12C renal. Also, the growth in the assay with TK-10 renal is -6.77% (active); with CAKI-1 renal, -0.688% (active); with RPMI-8226 leukemia, 89.7% (inactive); with BT-549 breast it was -88.2% (active); with MDA-MB-435 melanoma, -72.2% (active); with HCC-2998 colon, -50.6% (active).
With `C/C=C/CC(C)C(O)[C@H](NC(=O)[C@@H]1CCCN1C(=O)C(C)(C)NC(=O)CCCCCCCCC)C(=O)N[C@@](C)(CC)C(=O)N[C@@H](CCC(N)=O)C(=O)N[C@H](CCC(N)=O)C(=O)NC(C)(C)C(=O)NC(C)(C)C(=O)N[C@@H](CCC(N)=O)C(=O)N[C@H](CC(C)C)C(=O)N[C@H](CO)CC(C)C` (stereo partly drawn), the growth with HOP-92 NSCLC was 7.21% (active) and 76.4% (inactive); with K-562 leukemia, -17.8% (active) and 16.5% (inactive); in the assay with MALME-3M melanoma it was -65.1% (active) and -22% (active); in the assay on RXF 393 renal, -61.8% (active) and 31.5% (inactive); in the assay with UACC-257 melanoma it was -66.9% (active) and 3.39% (active); in the assay on SK-MEL-28 melanoma, -92.6% (active) and -78.4% (active). Moreover, the growth is 13.2% (inactive) and 89.1% (inactive) with SK-MEL-2 melanoma; 18.6% (inactive) and 12.1% (inactive) in the assay on SN12C renal; 59.9% (inactive) and 97.1% (inactive) with TK-10 renal; 13.1% (inactive) and 44.1% (inactive) with CAKI-1 renal; -40.8% (active) and 38.8% (inactive) in the assay on A498 renal; 7.09% (active) and 29.1% (inactive) in the assay on RPMI-8226 leukemia. Further, the growth is 76.2% (inactive) with OVCAR-3 ovarian; -33.5% (active) with BT-549 breast; -84.2% (active) and -6.26% (active) in the assay on MDA-MB-435 melanoma; -12% (active) and 13.2% (inactive) with HCC-2998 colon.

(Values after PubChem BioAssay (NCI).)
